Results filed as inconclusive are left out. Activity calls are given as the source filed them. Unless noted, calls come from the whole dose curve; as a rule, active = well fitted curve in the direction sought with a large enough effect; inconclusive = small, poorly fitted or top-dose-only effect, or another doubt; inactive = no such curve, though single readings can be large; an effect the other way counts as inactive or inconclusive.
Assays:
[1] = biological target: Nucleoprotein (Lymphocytic choriomeningitis virus (strain Armstrong)) (UniProt P09992); test: qHTS for Inhibitors of the Functional Ribonucleoprotein Complex (vRNP) of Lymphocytic Choriomeningitis Arenaviruses (LCMV): LCMV Primary Screen - GLuc reporter signal (AID 1347086; calls by dose curve; note: series mostly up to about 57 µM; nearly all actives have a fitted effect of over 70% in size)
[2] = qHTS of pediatric cancer cell lines to identify multiple opportunities for drug repurposing: Primary screen for TC32 cells (AID 1347089); note: nearly all actives have a fitted effect of over 60% in size
Procedure, shortened: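 qHTS, TC32, 48 h drug treatment, CellTiter-Glo luminescence as a proxy for metabolically active cells; primary top concentration 46 µM (MIPE 11-pt, NPC 8-pt); confirmatory 11-pt.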

[3] = qHTS of pediatric cancer cell lines to identify multiple opportunities for drug repurposing: Primary screen for DAOY cells (AID 1347090); note: series mostly up to about 46 µM; nearly all actives have a fitted effect of over 55% in size
Procedure, shortened: (§1)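 Viability measured as metabolically active cells via CellTiter-Glo luminescence following 48 hours of compound exposure, 11-point dilutions in confirmatory testing. 500-1,000 cells/well plated 5 hours before dosing; controls were DMSO and 2.3 µM bortezomib.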

[4] = qHTS of pediatric cancer cell lines to identify multiple opportunities for drug repurposing: Primary screen for SJ-GBM2 cells (AID 1347091)
Procedure, shortened: as §1

[5] = qHTS of pediatric cancer cell lines to identify multiple opportunities for drug repurposing: Primary screen for A673 cells (AID 1347092); note: nearly all actives have a fitted effect of over 45% in size
Procedure, shortened: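 Luminescence from CellTiter-Glo, taken after 15 min at room temperature, served as the proxy for metabolically active cells following 48 h treatment. Both potency and efficacy were taken from curves fitted to the titration data.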

[6] = qHTS of pediatric cancer cell lines to identify multiple opportunities for drug repurposing: Primary screen for SK-N-MC cells (AID 1347093); note: series mostly up to about 46 µM
Procedure, shortened: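 Metabolically active cells were quantified by ATP-dependent luminescence (CellTiter-Glo, 15 min at room temperature) following 48 h treatment. Cells had been plated at 500-1,000 per well and settled for 5 h beforehand.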

[7] = qHTS of pediatric cancer cell lines to identify multiple opportunities for drug repurposing: Primary screen for BT-37 cells (AID 1347094); note: series mostly up to about 57 µM
Procedure, shortened: (§2)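 500-1,000 cells/well; 5 h pre-incubation 37 °C/5% CO2; compound pinned; 48 h; CellTiter-Glo, 15 min RT; luminescence. MIPE 11-pt from 0.78 nM, NPC 8-pt from 0.59 nM final. Bortezomib 2.3 µM final as positive control.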

[8] = qHTS of pediatric cancer cell lines to identify multiple opportunities for drug repurposing: Primary screen for NB-EBc1 cells (AID 1347095)
Procedure, shortened: as §2

[9] = qHTS of pediatric cancer cell lines to identify multiple opportunities for drug repurposing: Primary screen for U-2 OS cells (AID 1347096); note: nearly all actives have a fitted effect of over 50% in size
Procedure, shortened: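 Viability after 48 h compound treatment at 37C, 500-1,000 cells/well, read as ATP luminescence with CellTiter-Glo. Primary screens used 11-point (MIPE, 0.78 nM-46 µM) or 8-point (NPC, 0.59 nM-46 µM) final concentrations; follow-up screens used 11-point dilutions.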

[10] = qHTS of pediatric cancer cell lines to identify multiple opportunities for drug repurposing: Primary screen for Saos-2 cells (AID 1347097); note: nearly all actives have a fitted effect of over 40% in size
Procedure, shortened: as §2

Measured: Potency

Nucleoprotein (Lymphocytic choriomeningitis virus (strain Armstrong)), sequence (P09992 whole entry, looked up): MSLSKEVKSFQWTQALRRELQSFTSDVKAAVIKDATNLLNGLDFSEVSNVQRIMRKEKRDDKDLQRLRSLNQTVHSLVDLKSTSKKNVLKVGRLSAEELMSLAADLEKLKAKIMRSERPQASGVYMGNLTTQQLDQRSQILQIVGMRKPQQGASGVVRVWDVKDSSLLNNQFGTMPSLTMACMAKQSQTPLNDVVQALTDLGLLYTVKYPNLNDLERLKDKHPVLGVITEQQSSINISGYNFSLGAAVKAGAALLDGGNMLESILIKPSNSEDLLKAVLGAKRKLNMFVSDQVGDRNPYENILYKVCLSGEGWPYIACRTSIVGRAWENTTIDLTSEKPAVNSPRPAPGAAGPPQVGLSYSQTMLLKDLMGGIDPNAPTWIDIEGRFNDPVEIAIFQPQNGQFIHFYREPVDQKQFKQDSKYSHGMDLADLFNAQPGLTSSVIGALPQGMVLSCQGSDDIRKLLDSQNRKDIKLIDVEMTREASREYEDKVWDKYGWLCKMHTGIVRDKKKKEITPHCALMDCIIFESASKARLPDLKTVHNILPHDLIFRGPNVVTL

CCOC(=O)NC(C)(C)Cc1ccc(Cl)cc1
not listed: [10]
inactive: all other assays above

CCOP(=S)(OCC)O/N=C(\C#N)c1ccccc1
inactive: all assays above

CCNc1nc(Cl)nc(NCC)n1
not listed: [10]
inactive: all other assays above

Cc1ccc(N=CN(C)C=Nc2ccc(C)cc2C)c(C)c1
inactive: all assays above

CCC(=O)OC1(c2ccccc2)CCN(C)CC1
inactive: all assays above

CCC1(c2ccccc2)CCC(=O)NC1=O (configuration not stated)
not listed: [10]
inactive: all other assays above

C[C@H]1CNCCc2ccc(Cl)cc21
inactive: all assays above

COc1ccc(CN2CCNCC2)c(OC)c1OC
inactive: all assays above

CCS(=O)(=O)C(C)(C)S(=O)(=O)CC
not listed: [10]
inactive: all other assays above

CCC1(c2cccc(O)c2)CCCCN(C)C1 (configuration not stated)
not listed: [10]
inactive: all other assays above

CC1N=C(N)OC1c1ccccc1 (configuration not stated)
inactive: all assays above

CCCC[N+]1(C)[C@@H]2CC(OC(=O)[C@H](CO)c3ccccc3)C[C@H]1[C@@H]1O[C@@H]12 (some centres not stated)
inactive: all assays above

COP(=S)(OC)Oc1ccc(S(N)(=O)=O)cc1
inactive: all assays above

CC(C(O)c1ccccc1)N(C)C/C=C/c1ccccc1 (configuration not stated)
inactive: all assays above

CC(Cc1ccccc1)NCCCCl (configuration not stated)
inactive: all assays above

CCOC(=O)c1ncn2c1CN(C)C(=O)c1c(I)cccc1-2
inactive: all assays above

ClCCCN1CCN(c2cccc(Cl)c2)CC1
inactive: all assays above

Cc1nc2ccccc2c(=O)n1-c1ccccc1Cl
not listed: [10]
inactive: all other assays above

Cc1nnc2n1-c1sc(CCC(=O)N3CCOCC3)cc1C(c1ccccc1Cl)=NC2
inactive: all assays above

C=CCN1CC[C@]23CCCC[C@H]2[C@H]1Cc1ccc(O)cc13
not listed: [10]
inactive: all other assays above

COc1cc(C[C@@H](C)N)c(OC)cc1Br
inactive: all assays above

CCN(CC)C(C)C(=O)c1ccccc1 (configuration not stated)
inactive: all assays above

O=c1n(Cl)c(=O)n(Cl)c(=O)n1Cl
inactive: all assays above

CC(C)C(Br)C(=O)NC(N)=O (configuration not stated)
inactive: all assays above

CC1=C2[C@H]3OC(=O)[C@@H](C)[C@@H]3CC[C@@]2(C)C=CC1=O
not listed: [10]
inactive: all other assays above

From PubChem BioAssay (NCATS)
